Targets with a hit are over-represented here; the source holds about 7,900 in all. About 0.6% of all pairs of compound and target were hits. Unmarked numbers belong to inactive results.
Key:
Assay in all cases: log2 fold change, soluble protein after heating vs DMSO (PISA); higher = thermal stabilisation; K562 cells, 10 uM, 30 min; active = over 0.2 and 3.5 SD of the protein, either way, in both replicates (recomputed)
[1] = compound: COC1=CC=C(C=C1)CN2C=CC3=C2C=C(C=C3)C(=O)NO
How it was run: (§1)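 K562 cells at 2×10^6 cells/mL were treated with 10 μM compound for 30 min. Aliquots were heated for 3 min across 48°C-58°C, pooled, and extracted in PBS with 0.5% NP-40 at 4°C; soluble protein was the supernatant after 21,000xg for 90 min. Soluble protein was quantified by TMTpro 16plex LC-MS/MS with channel sums equalised, and reported as log2 fold change in thermal stability against DMSO controls, with values from duplicates.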

filanesib = compound: CON(C)C(=O)N1N=C(c2cc(F)ccc2F)S[C@@]1(CCCN)c1ccccc1 [filanesib]
How it was run: as §1

zotarolimus = compound: CO[C@H]1C[C@@H]2CC[C@@H](C)[C@@](O)(O2)C(=O)C(=O)N2CCCC[C@H]2C(=O)O[C@H]([C@H](C)C[C@@H]2CC[C@H](n3cnnn3)[C@H](OC)C2)CC(=O)[C@H](C)/C=C(\C)[C@@H](O)[C@@H](OC)C(=O)[C@H](C)C[C@H](C)/C=C/C=C/C=C/1C [zotarolimus]
How it was run: as §1

idasanutlin = compound: COc1cc(C(=O)O)ccc1NC(=O)[C@@H]1N[C@@H](CC(C)(C)C)[C@](C#N)(c2ccc(Cl)cc2F)[C@H]1c1cccc(Cl)c1F [idasanutlin]
How it was run: as §1

alisertib = compound: COc1cc(Nc2ncc3c(n2)-c2ccc(Cl)cc2C(c2c(F)cccc2OC)=NC3)ccc1C(=O)O [alisertib]
How it was run: as §1

[2] = compound: COc1cc2nc(-c3cc(F)ccc3O)nc(N[C@@H]3CNC[C@H]3C(C)(C)O)c2cc1OC
How it was run: as §1

gefitinib = compound: COc1cc2ncnc(Nc3ccc(F)c(Cl)c3)c2cc1OCCCN1CCOCC1 [gefitinib]
How it was run: as §1

[3] = compound: COc1cccc2cc(-c3nc([C@H]4CC[C@H](C(=O)O)CC4)n4ncnc(N)c34)[nH]c12
How it was run: as §1

lapatinib = compound: CS(=O)(=O)CCNCc1ccc(-c2ccc3ncnc(Nc4ccc(OCc5cccc(F)c5)c(Cl)c4)c3c2)o1 [lapatinib]
How it was run: as §1

pictilisib = compound: CS(=O)(=O)N1CCN(Cc2cc3nc(-c4cccc5[nH]ncc45)nc(N4CCOCC4)c3s2)CC1 [pictilisib]
How it was run: as §1

Chain of UniProt Q96I59 (Q96I59 whole entry, looked up): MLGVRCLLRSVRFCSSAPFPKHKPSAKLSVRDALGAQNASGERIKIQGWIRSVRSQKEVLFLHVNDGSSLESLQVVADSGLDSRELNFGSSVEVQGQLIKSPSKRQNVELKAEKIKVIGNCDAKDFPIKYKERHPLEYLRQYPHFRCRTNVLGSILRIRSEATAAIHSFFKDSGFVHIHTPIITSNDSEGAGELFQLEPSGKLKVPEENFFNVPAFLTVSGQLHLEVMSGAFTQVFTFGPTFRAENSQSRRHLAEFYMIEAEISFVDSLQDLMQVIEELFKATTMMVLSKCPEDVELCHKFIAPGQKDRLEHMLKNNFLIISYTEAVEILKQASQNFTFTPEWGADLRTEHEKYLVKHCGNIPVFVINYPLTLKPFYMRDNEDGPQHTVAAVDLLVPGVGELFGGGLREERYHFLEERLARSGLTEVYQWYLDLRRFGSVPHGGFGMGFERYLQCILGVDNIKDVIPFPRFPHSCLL
Chain of UniProt P49914 (P49914 whole entry, looked up): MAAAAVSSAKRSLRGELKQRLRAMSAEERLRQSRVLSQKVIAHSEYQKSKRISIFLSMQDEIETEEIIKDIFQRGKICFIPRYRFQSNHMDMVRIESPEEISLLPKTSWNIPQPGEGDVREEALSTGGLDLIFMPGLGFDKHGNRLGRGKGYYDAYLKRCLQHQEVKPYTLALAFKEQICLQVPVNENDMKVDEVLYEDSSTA
Chain of UniProt P25208 (P25208 whole entry, looked up): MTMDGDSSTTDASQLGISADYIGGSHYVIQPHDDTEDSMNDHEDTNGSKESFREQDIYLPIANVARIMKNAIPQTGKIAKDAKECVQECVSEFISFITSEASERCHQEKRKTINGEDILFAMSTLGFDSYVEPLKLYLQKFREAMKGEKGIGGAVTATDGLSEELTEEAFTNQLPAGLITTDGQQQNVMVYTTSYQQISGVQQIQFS
Chain of UniProt O14524 (O14524 whole entry, looked up): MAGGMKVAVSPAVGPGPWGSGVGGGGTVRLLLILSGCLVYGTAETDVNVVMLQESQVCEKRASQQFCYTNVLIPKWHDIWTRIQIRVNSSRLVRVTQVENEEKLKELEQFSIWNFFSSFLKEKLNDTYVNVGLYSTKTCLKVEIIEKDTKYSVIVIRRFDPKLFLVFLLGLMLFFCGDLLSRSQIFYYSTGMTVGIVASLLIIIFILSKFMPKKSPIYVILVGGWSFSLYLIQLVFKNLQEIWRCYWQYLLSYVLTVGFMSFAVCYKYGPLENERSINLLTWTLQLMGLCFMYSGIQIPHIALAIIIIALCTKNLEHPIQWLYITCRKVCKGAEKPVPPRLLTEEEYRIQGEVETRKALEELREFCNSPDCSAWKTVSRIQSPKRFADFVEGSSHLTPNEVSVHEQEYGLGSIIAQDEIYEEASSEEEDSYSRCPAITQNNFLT
Chain of UniProt Q9NZT2 (Q9NZT2 whole entry, looked up): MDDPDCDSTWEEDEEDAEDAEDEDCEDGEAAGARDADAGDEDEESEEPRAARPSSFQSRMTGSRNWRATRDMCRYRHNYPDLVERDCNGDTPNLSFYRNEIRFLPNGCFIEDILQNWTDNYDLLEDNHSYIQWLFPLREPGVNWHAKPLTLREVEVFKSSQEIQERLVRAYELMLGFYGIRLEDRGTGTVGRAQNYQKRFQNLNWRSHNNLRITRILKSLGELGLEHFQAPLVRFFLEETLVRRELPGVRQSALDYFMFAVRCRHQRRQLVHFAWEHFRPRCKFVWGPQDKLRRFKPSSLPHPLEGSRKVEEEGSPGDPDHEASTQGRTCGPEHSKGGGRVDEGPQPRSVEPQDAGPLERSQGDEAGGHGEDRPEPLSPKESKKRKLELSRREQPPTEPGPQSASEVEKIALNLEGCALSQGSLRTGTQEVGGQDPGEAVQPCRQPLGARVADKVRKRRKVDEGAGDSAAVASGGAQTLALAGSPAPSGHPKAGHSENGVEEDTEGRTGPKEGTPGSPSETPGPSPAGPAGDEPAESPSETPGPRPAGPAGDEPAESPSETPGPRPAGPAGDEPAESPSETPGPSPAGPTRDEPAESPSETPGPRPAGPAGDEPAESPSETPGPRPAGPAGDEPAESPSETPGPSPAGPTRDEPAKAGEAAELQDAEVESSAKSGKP
Chain of UniProt Q9BZF1 (Q9BZF1 whole entry, looked up): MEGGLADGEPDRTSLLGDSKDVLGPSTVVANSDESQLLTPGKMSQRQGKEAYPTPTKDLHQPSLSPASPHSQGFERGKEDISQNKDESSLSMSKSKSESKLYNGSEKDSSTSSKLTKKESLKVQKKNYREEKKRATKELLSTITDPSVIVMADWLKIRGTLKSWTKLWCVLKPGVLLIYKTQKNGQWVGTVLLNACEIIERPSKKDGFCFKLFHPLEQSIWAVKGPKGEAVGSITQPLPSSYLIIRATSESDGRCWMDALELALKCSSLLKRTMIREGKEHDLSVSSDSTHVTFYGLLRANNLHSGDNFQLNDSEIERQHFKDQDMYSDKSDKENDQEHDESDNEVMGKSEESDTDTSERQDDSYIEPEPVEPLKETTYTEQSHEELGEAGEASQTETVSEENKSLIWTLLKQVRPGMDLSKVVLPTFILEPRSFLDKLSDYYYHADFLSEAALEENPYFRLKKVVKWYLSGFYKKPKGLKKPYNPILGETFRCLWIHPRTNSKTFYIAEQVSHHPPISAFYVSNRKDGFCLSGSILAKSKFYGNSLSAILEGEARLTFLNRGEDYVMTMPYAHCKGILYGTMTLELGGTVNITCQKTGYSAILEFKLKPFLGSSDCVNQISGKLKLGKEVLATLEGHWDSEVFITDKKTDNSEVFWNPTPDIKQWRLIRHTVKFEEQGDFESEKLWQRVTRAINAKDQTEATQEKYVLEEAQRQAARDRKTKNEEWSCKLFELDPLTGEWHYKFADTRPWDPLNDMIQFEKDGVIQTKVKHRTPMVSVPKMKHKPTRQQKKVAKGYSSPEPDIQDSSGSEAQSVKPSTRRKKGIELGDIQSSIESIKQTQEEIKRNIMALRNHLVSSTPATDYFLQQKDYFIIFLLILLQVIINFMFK
Chain of UniProt Q86WC4 (Q86WC4 whole entry, looked up): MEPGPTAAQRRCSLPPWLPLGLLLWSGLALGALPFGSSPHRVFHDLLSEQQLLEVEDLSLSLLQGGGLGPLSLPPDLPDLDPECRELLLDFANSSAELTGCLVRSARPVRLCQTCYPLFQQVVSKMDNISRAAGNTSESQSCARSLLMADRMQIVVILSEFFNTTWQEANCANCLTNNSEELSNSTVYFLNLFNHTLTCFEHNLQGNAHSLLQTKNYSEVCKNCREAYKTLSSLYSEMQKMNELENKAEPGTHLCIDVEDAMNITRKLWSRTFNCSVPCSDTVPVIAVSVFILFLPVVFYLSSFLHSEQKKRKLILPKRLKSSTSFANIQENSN
Chain of UniProt Q96IV0 (Q96IV0 whole entry, looked up): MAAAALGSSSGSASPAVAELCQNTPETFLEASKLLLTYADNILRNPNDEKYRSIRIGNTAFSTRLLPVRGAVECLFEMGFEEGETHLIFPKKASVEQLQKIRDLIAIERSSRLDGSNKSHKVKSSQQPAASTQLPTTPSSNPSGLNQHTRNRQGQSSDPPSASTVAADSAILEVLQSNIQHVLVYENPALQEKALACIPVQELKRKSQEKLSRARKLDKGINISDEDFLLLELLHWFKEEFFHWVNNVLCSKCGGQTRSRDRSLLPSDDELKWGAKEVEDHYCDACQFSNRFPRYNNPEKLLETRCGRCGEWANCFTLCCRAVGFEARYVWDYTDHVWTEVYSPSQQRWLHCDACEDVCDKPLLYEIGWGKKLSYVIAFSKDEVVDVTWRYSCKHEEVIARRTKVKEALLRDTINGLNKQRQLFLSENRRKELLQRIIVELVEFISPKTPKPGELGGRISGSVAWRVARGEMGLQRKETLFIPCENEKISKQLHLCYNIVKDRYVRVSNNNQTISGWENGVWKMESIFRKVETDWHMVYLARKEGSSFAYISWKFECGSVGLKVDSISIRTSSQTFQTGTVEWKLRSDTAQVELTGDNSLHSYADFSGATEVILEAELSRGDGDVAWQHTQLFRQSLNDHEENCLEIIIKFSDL
Chain of UniProt Q9UH92 (Q9UH92 whole entry, looked up): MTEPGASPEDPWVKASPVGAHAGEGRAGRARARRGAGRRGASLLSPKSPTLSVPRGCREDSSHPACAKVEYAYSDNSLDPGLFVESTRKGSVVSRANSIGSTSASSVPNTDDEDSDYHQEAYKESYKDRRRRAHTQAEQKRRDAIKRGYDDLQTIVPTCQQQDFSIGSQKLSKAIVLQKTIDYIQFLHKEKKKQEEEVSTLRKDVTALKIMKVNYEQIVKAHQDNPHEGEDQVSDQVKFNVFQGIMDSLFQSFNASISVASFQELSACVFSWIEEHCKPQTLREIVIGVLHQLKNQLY
Chain of UniProt Q9H081 (Q9H081 whole entry, looked up): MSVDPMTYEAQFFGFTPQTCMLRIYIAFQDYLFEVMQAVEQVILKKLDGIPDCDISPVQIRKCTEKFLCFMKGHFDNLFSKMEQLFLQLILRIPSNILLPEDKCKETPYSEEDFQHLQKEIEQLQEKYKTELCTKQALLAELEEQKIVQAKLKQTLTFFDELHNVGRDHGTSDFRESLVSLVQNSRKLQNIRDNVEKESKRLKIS
Chain of UniProt O75251 (O75251 whole entry, looked up): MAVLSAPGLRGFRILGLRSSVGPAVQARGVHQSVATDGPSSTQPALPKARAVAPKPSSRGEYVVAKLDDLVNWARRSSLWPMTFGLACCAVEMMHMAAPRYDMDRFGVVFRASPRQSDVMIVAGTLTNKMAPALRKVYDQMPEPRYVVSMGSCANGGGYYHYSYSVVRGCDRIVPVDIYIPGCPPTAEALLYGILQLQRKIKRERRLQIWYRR
Chain of UniProt P68402 (P68402 whole entry, looked up): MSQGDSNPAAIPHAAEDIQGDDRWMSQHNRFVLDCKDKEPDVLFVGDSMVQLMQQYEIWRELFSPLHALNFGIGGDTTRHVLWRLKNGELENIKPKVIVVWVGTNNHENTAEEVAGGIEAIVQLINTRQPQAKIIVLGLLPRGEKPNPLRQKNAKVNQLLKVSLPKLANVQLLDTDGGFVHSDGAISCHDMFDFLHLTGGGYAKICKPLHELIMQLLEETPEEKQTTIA
Chain of UniProt O00483 (O00483 whole entry, looked up): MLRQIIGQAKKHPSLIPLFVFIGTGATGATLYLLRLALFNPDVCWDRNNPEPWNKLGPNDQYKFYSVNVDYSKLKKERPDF

Row | Target | log2 fold change [1] | log2 fold change (filanesib) | log2 fold change (zotarolimus) | log2 fold change (idasanutlin) | log2 fold change (alisertib) | log2 fold change [2] | log2 fold change (gefitinib) | log2 fold change [3] | log2 fold change (lapatinib) | log2 fold change (pictilisib)
1 | MRPL50 (UniProt Q8N5N7) | -0.03 | 0.078 | 0.202 | -0.122 | -0.078 | -0.719 (active) | 0.004 | -0.022 | 0.42 | -0.067
2 | NMD3 (UniProt Q96D46) | 0.004 | -0.221 | 0.008 | -0.095 | -0.034 | 0.108 | 0.007 | 0.016 | 0 | 0.089
3 | NEMP1 (UniProt O14524) | -0.041 | -0.247 | -0.021 | 0.034 | -0.084 | -0.487 (active) | -0.021 | 0.006 | 0.001 | -0.02
4 | NEK3 (UniProt P51956) | 0.058 | -0.297 | 0.217 | 0.116 | 0.074 | 0.07 | 0.086 | -0.196 | 0.061 | 0.161
5 | MLX (UniProt Q9UH92) | -0.054 | 0.027 | -0.009 | -0.071 | -0.014 | 0.025 | 0.022 | 0.057 | -0.099 | 0.05
6 | NGLY1 (UniProt Q96IV0) | 0.02 | 0.043 | -0.012 | 0.112 | -0.064 | 0.047 | 0.076 | -0.128 | 0.03 | 0.045
7 | MRPS6 (UniProt P82932) | 0.204 | -0.019 | 0.038 | -0.275 (active) | 0.029 | 0.012 | -0.051 | -0.081 | 0.035 | -0.003
8 | PAFAH1B2 (UniProt P68402) | 0.044 | -0.074 | 0.007 | 0.082 | 0.02 | -0.071 | 0.086 | 0.033 | 0.029 | -0.28
9 | NDUFA4 (UniProt O00483) | -0.022 | -0.031 | -0.019 | 0.038 | -0.024 | -0.044 | 0.024 | 0.019 | 0.048 | -0.025
10 | NAGPA (UniProt Q9UK23) | -0.025 | -0.046 | -0.099 | 0.054 | -0.069 | -0.044 | 0.001 | 0.248 | 0.139 | 0.134
11 | NOL7 (UniProt Q9UMY1) | -0.089 | 0.524 | -0.024 | 0.157 | -0.119 | -0.086 | -0.006 | -0.142 | 0.169 | -0.095
12 | MMS19 isoform 8 (UniProt Q96T76) | -0.094 | -0.036 | 0.037 | -0.014 | -0.019 | 0.06 | 0.026 | 0.019 | -0.021 | -0.008
13 | OSTM1 (UniProt Q86WC4) | -0.012 | -0.122 | 0.007 | 0.002 | -0.015 | -0.09 | -0.066 | 0.002 | 0.056 | 0.055
14 | NCOR1 (UniProt O75376) | -0.07 | 0.078 | 0.069 | 0.004 | -0.086 | 0.128 | -0.018 | 0.064 | -0.119 | 0.135
15 | NUDCD2 (UniProt Q8WVJ2) | 0.072 | -0.016 | 0.065 | 0.075 | -0.011 | 0.117 | 0.083 | -0.018 | -0.038 | 0.014
16 | OXR1 (UniProt Q8N573) | -0.018 | -0.078 | 0.009 | -0.014 | -0.059 | 0.034 | 0.003 | 0.018 | 0.011 | 0.164
17 | MIS12 (UniProt Q9H081) | 0.079 | 0.004 | 0.077 | -0.011 | 0.06 | 0.035 | 0.026 | 0.032 | -0.048 | -0.005
18 | MRPL34 (UniProt Q9BQ48) | -0.074 | 0.081 | 0.072 | 0.029 | -0.089 | -0.045 | -0.105 | -0.164 | 0.028 | -0.102
19 | OSBPL8 (UniProt Q9BZF1) | 0.034 | 0.077 | -0.067 | -0.016 | -0.052 | -0.086 | 0.23 | -0.22 | 0.142 | -0.015
20 | MRPS25 (UniProt P82663) | 0.066 | 0.029 | 0.053 | -0.185 | -0.038 | -0.055 | 0.058 | -0.046 | 0.08 | 0.063
21 | OGFR (UniProt Q9NZT2) | -0.005 | 0.048 | 0.137 | -0.042 | -0.157 | 0.023 | -0.015 | -0.152 | 0 | 0.019
22 | NARS2 (UniProt Q96I59) | -0.213 | -0.196 | 0.027 | -0.072 | -0.046 | 0.007 | -0.039 | 0.09 | -0.031 | -0.037
23 | NME2P1 (UniProt O60361) | -0.256 | 0.058 | -0.111 | -0.367 | -0.089 | 0.122 | -0.01 | 0.084 | -0.075 | -0.041
24 | NDUFS7 (UniProt O75251) | -0.009 | -0.108 | -0.036 | -0.112 | 0.039 | -0.106 | -0.029 | 0.057 | 0.015 | 0.047
25 | NFYB (UniProt P25208) | 0.245 | -0.036 | -0.024 | 0.066 | -0.097 | -0.047 | 0.039 | 0.02 | 0.078 | -0.155
26 | MTHFS (UniProt P49914) | 0.032 | -0.023 | -0.02 | -0.006 | -0.065 | 0.041 | 0.053 | 0.052 | 0.028 | 0.016
27 | MRPS33 (UniProt Q9Y291) | -0.033 | 0.002 | 0.043 | -0.167 | -0.052 | -0.057 | 0 | 0.008 | 0.036 | -0.1
28 | MRPS22 (UniProt P82650) | 0.041 | 0.05 | 0.071 | -0.301 (active) | 0.015 | 0.019 | -0.017 | -0.019 | 0.038 | -0.03
29 | MRPS9 (UniProt P82933) | 0.009 | 0.007 | 0.065 | -0.16 | 0.076 | -0.021 | 0.084 | 0.016 | 0.096 | -0.049
30 | NCAPD2 (UniProt Q15021) | 0.025 | -0.006 | 0.061 | -0.072 | -0.005 | 0.092 | 0.029 | -0.138 | -0.024 | 0.059
